This note sets out measurements from the supplement of paper PMC12297408.

The structures appear in SMILES notation. Unmarked numbers belong to inactive results.

This experiment deals with Plasmodium falciparum NF54/iGP1_RE9H ulg8 stage V gametocytes. The experiment is described as follows: gametocyte viability (luciferase signal relative to DMSO control) (% of DMSO control); higher = less gametocytocidal activity, active = 50 or less. The settings on record: concentration: 1 µM; exposure time: 72 h. The procedure, abridged: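 NF54/iGP1_RE9Hulg8 stage V gametocytes (day 12; ~2.5% gametocytemia, 3% hematocrit) were incubated with compounds at 10 µM or 1 µM final, in one well each, for 72 h at 37 °C in medium with 0.5% Albumax II. Luminescence after D-luciferin addition was read on an IVIS Lumina II. Viability refers to the mean of plate DMSO vehicle wells.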
For the compound `Cn1cc(C2=C(c3ccc(Cl)cc3Cl)C(=O)NC2=O)c2ccccc21`, the gametocyte viability was 97.8.
Turning to `COc1ccc(-c2ccc3c(N4CCOCC4)nc(N4C[C@@H](C)O[C@@H](C)C4)nc3n2)cc1CO`, the gametocyte viability was 97.1.
Regarding `O=C(O)c1cc(NCc2cc(O)ccc2O)ccc1O` [2-Hydroxy-5-(2,5-dihydroxybenzylamino)benzoic acid], the gametocyte viability is 103.
With `N#CC(=C(/N)Sc1ccccc1N)/C(C#N)=C(\N)Sc1ccccc1N`, the gametocyte viability is 94.3.
The value for `N#C/C(=C\c1ccc(O)c(O)c1)C(=O)NCc1ccccc1` was 98.4; that for `O=C(O)c1ccc2nc(-c3ccccc3)c(-c3ccccc3)nc2c1` was 98.6.
Turning to `CNC(=O)Nc1ccc(-c2nc(N3CC4CCC(C3)O4)c3cnn(C4CCC5(CC4)OCCO5)c3n2)cc1`, the gametocyte viability was 103.
The value for `CO[C@H]1C[C@@H]2CC[C@@H](C)[C@@](O)(O2)C(=O)C(=O)N2CCCC[C@H]2C(=O)O[C@H]([C@H](C)C[C@@H]2CC[C@@H](O)[C@H](OC)C2)CC(=O)[C@H](C)/C=C(\C)[C@@H](O)[C@@H](OC)C(=O)[C@H](C)C[C@H](C)/C=C/C=C/C=C/1C` [Rapamycin] was 97.3; that for `c1cncc(CN2CCC(n3ncc4c(N5CCOCC5)nc(-c5ccc6[nH]ccc6c5)nc43)CC2)c1` was 95.7; that for `Cc1ccc(-c2nn(C(C)(C)C)c3ncnc(N)c23)cc1` was 103.
The value for `N#CCNC(=O)c1ccc(-c2ccnc(Nc3ccc(N4CCOCC4)cc3)n2)cc1` was 98.5; that for `O=C(c1ccc(/C=C/c2n[nH]c3ccccc23)cc1)N1CCNCC1` was 104.
As to `Cc1cnc(NC(=O)Nc2cc(Br)c(C)cc2OC[C@@H]2CNCCO2)cn1`, the gametocyte viability is 102.
`Cc1ccc(F)c(NC(=O)Nc2ccc(-c3cccc4[nH]nc(N)c34)cc2)c1` [Linifanib (ABT-869)]: the gametocyte viability was 90.6.
The value for `Cc1ccc(S(=O)(=O)Nc2nc3ccccc3nc2Nc2ccc3nsnc3c2)cc1` was 87.4; that for `Nc1nc(N)c2nc(-c3cccc(O)c3)c(-c3cccc(O)c3)nc2n1` was 110; that for `COc1cc(N2CCC(N3CCN(C)CC3)CC2)ccc1Nc1ncc(Cl)c(Nc2ccccc2S(=O)(=O)C(C)C)n1` was 73.9.
The value for `O=C(NOCC1CC1)c1ccc(F)c(F)c1Nc1ccc(I)cc1Cl` was 93.2; that for `COc1cc(Nc2ncc3c(n2)-c2ccc(Cl)cc2C(c2c(F)cccc2OC)=NC3)ccc1C(=O)O` [MLN8237 (Alisertib)] was 95.
Take `O=Nc1c(-c2c(O)[nH]c3ccccc23)[nH]c2ccccc12` [Indirubin-3'-monooxime]: the gametocyte viability was 90.1.
Consider `CC(C)n1cnc2c(NCc3ccccc3)nc(NCCO)nc21` [N9-isopropyl-olomoucine], for which the gametocyte viability was 92.7.
With `O=C1NC(=O)/C(=C\c2ccc3nccnc3c2)S1`, the gametocyte viability was 94.4.
As for `CCc1cccc(CC)c1NC(=O)N1Cc2[nH]nc(NC(=O)c3ccc(N4CCN(C)CC4)cc3)c2C1`, the gametocyte viability was 109.
Then `CC1(C)CNc2cc(NC(=O)c3cccnc3NCc3ccncc3)ccc21` [Motesanib Diphosphate], with 97.
Then `O=c1ncn2nc(Sc3ccc(F)cc3F)ccc2c1-c1c(Cl)cccc1Cl`, with 95.2.
The value for `CO[C@H]1C[C@@H]2CC[C@@H](C)[C@@](O)(O2)C(=O)C(=O)N2CCCC[C@H]2C(=O)O[C@H]([C@H](C)C[C@@H]2CC[C@@H](OC(=O)C(C)(CO)CO)[C@H](OC)C2)CC(=O)[C@H](C)/C=C(\C)[C@@H](O)[C@@H](OC)C(=O)[C@H](C)C[C@H](C)/C=C/C=C/C=C/1C` [Temsirolimus (Torisel)] was 93.9.
As for `N#CC(=C(/N)Sc1ccccc1N)/C(C#N)=C(/N)Sc1ccccc1N`, the gametocyte viability was 100.
Turning to `COc1cc(Nc2ncc(F)c(Nc3ccc4c(n3)NC(=O)C(C)(C)O4)n2)cc(OC)c1OC`, the gametocyte viability is 99.8.
Then `CNC(=O)c1ccccc1Sc1ccc2c(/C=C/c3ccccn3)n[nH]c2c1` [Axitinib], with 103.
In the case of `CO[C@@H]1[C@H](N(C)C(=O)c2ccccc2)C[C@H]2O[C@]1(C)n1c3ccccc3c3c4c(c5c6ccccc6n2c5c31)C(=O)NC4`, the gametocyte viability is 91.1.
For the compound `COC(=O)/C=C/c1cc(O)ccc1O` [Erbstatin analog], the gametocyte viability was 97.8.
On to `COCc1cc(O)c(O)c(O)c1-c1c(COC)cc(O)c(O)c1O`, for which the gametocyte viability was 104.
In the case of `CCC[C@H](NC(=O)/C(C#N)=C/c1cccc(Br)n1)c1ccccc1`, the gametocyte viability is 114.
Then `NC(=O)c1ccc(-c2nc(-c3ccccn3)c(-c3ccc4c(c3)OCO4)[nH]2)cc1`, with 101; and `O=c1c(O)c(-c2ccc(O)c(O)c2)oc2cc(O)cc(O)c12` [Quercetin (Sophoretin)], with 105.
The value for `COc1cc(Nc2ncc(F)c(Nc3ccc4c(n3)N(COP(=O)(O)O)C(=O)C(C)(C)O4)n2)cc(OC)c1OC` was 95.1.
Then `Cc1ccc(-n2nc(C(C)(C)C)cc2NC(=O)Nc2ccc(OCCN3CCOCC3)c3ccccc23)cc1` [BIRB 796 (Doramapimod)], with 96; and `O=C1NC(=O)/C(=C/c2ccc3nccc(-c4ccncc4)c3c2)S1`, with 101; and `CCN(CCO)CCCOc1ccc2c(Nc3cc(CC(=O)Nc4cccc(F)c4)[nH]n3)ncnc2c1` [Barasertib (AZD1152-HQPA)], with 104.
Consider `Cc1cc(=O)c2c(O)c3c(O)cc(O)c4c5c(O)cc(O)c6c(O)c7c(=O)cc(C)c8c1c2c(c34)c(c65)c78` [Hypericin], for which the gametocyte viability is 103.
